Assay outcomes: PubChem BioAssay, The Scripps Research Institute Molecular Screening Center
A selection: hits, their analogues and other compounds. The true share with any hit is near 2.3%.
CHRM1 antagonist: antagonists of human M1 muscarinic receptor; inhibition, % at 3 µM; actives 1.3% (n = 360,000); P11229; CHO-K1 hM1, Fluo-8 calcium fluorescence, ACh EC80 antagonist;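 active = percent inhibition above its own plate's cutoff, namely the mean of that plate's compound wells plus 3 SD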;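 also: peak over basal fluorescence ratio during 140 s after agonist addition; 0% = ACh EC80 plus DMSO and 100% = DMSO alone without agonist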
Target sequence (P11229 whole entry, looked up): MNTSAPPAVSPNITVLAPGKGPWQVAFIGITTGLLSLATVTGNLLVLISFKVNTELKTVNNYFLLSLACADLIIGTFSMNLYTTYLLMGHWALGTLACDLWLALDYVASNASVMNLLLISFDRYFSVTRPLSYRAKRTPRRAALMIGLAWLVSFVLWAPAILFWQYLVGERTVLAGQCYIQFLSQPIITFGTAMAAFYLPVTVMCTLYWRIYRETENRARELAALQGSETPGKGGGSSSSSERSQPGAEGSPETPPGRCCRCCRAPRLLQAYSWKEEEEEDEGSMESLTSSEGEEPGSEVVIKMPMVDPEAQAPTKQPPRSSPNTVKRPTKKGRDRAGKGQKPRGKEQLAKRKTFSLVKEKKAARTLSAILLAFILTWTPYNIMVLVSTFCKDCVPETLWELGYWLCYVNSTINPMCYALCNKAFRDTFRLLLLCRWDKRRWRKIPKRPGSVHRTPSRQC
M1 PAM: human CHRM1 positive allosteric modulation; P11229; CHO-K1 hM1, Fluo-8 calcium fluorescence, ACh EC20; 0% = ACh EC20, 100% = maximal ACh; activation, % at 3 µM; actives 0.088% (n = 360,000); in the data active = activation above about 19%, passing the limit was not always enough
CHO-K1 Ca antag: nonselective inhibitor or artifact in parental CHO-K1 cells; inhibition, % at 3 µM; ATP-induced calcium, Fluo-8 fluorescence; actives 0.6% (n = 360,000);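 active = inhibition above a per-plate cutoff, the plate's mean sample inhibition plus 3 SD, cut at about 24% in these data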;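 also: 0% = DMSO plus EC80 ATP and 100% = DMSO alone without ATP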
M1 ag: human M1 muscarinic receptor agonism; AID 588814; CHO-K1 hM1, Fluo-8 calcium fluorescence, agonist mode; 0% DMSO, 100% acetylcholine EC100; actives 0.33% (n = 360,000); P11229; activation, % at 3 µM;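 active = activation above the run's mean compound activation plus 3 SD, cut at about 16% in these data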;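 also: peak over basal fluorescence ratio within a 140 s kinetic read after compound addition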
M1 ag parental: nonselective activator or artifact in parental CHO-K1 cells; AID 602248; Fluo-8 calcium fluorescence; scaled to maximal ATP response, vehicle zero; actives 0.48% (n = 360,000); activation, % at 3 µM; in the data active = activation above about 15%;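 also: untransfected CHO-K1 host cells lacking M1 receptor as counterscreen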
M1 PAM parental: counter-screen for M1 PAMs: effect in parental CHO-K1 cells; ATP EC20, Fluo-8 calcium fluorescence; 0% at ATP EC20, 100% at ATP max; activation, % at 3 µM; actives 0.02% (n = 360,000);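 active = activation above the run cutoff, the mean activation of all test compounds plus 3 SD, cut at about 40% in these data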;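 also: peak over basal fluorescence ratio in a 140 s read after ATP addition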
An asterisk follows results filed as active.

SMILES	CHRM1 antagonist	M1 PAM	CHO-K1 Ca antag	M1 ag	M1 ag parental	M1 PAM parental
COCCOC(=O)c1[nH]c2c(c1C)C(=O)CC(c1ccc(OC)c(OC)c1)C2 (stereo unspecified)	14.7	-4.6	21.6	2.8	1.5	-0.5
C=CCc1cc(Cl)ccc1OCCN(C)C	25.2*	-19.0	-15.6	-7.1	1.7	28.4
CCC1CCCCN1CCCNC(=O)c1ccc2c(c1)N(Cc1ccc(F)cc1)C(=O)c1ccccc1S2=O (stereo unspecified)	71.1*	-21.9	-5.8	-6.7	-0.5	0.1
CN(C)c1cccc(C(=O)N2CCCC(CCC(=O)NCc3ccccc3F)C2)c1 (stereo unspecified)	-15.8	13.7	-9.4	-3.7	1.2	1.9
COc1ccccc1NC(=O)CN(c1ccccc1C)S(C)(=O)=O	-19.1	12.9	-9.6	-2.8	1.1	22.7
CCC(C)NS(=O)(=O)c1ccc(S(=O)(=O)N2CC=C(c3ccc(F)cc3)CC2)cc1 (stereo unspecified)	21.9	-15.7	0.0	-2.1	3.0	16.7
CCC(C)NCCCOc1cc(Cl)ccc1Cl (stereo unspecified)	32.8*	-13.6	8.8	-3.7	0.5	4.1
Cc1cc(Nc2ccc(Cl)cc2)nc(NCc2ccccc2)n1	3.2	6.6	12.1	0.8	8.5	16.2
CCOC(=O)N1CCN(C(=O)CCS(=O)(=O)c2ccc(Br)s2)CC1	-11.4	15.6	27.4*	5.2	-0.1	-10.4
CN(C)c1ccc(C=C2SC(=S)N(Cc3ccco3)C2=O)cc1	17.1	-15.9	11.8	20.4*	12.0	-5.8
CN(C)CCOc1cccc(Cl)c1	-4.7	6.2	-5.1	-7.7	19.3*	26.1
COc1cn(-c2ccccc2)nc1C(=O)NCc1ccccc1	-27.0	32.6*	-16.1	2.0	-0.5	5.0
O=C(NC(=S)NCCN1CCOCC1)c1ccc(Cl)cc1	2.6	-0.5	13.9	-4.5	0.1	-10.6
O=C(COC(=O)CCC(=O)c1cccs1)NC1CC1	1.5	1.6	-2.2	-2.2	15.5*	-4.9
COc1ccc(NC(C)=O)cc1S(=O)(=O)N1CCN(Cc2cccs2)CC1	-9.8	24.2*	-10.5	5.9	1.1	11.2
COCCOC(=O)N1CCCCC1c1cc(C(=O)Nc2cccc3c2CCCC3)no1 (stereo unspecified)	-14.5	11.9	-11.8	-6.2	0.9	12.2
O=C1NC(=S)N/C1=C\c1ccccc1OCc1ccc(C(=O)O)cc1	-20.3	11.1	-11.5	34.0*	-0.1	9.9
Cc1cc(C)c(C#N)c(SCc2ccccc2[N+](=O)[O-])n1	0.7	0.6	0.3	-8.1	0.1	-2.4
CCN(CC)CCNC(=O)c1ccc(NC(=O)c2ccc(S(=O)(=O)N3CCCC3)cc2)cc1	4.6	-1.5	-28.9	-7.8	0.7	16.8
CC(C)(O)C#Cc1ccc([C@@H]2C[C@H]3CN(c4ccccc4)C(=O)[C@]34CCCN24)s1	42.0*	-26.1	-7.8	-10.4	0.1	11.5
COc1ccc(Cc2nc3ccc(C(=O)NCc4cccc(C)n4)cc3o2)cc1OC	-18.4	5.1	-4.6	-1.8	0.8	8.6
CCOCCCn1c(=S)[nH]c2cc(C(=O)N3CCC(C(N)=O)CC3)ccc2c1=O	19.5	-5.1	24.6*	-1.8	-0.3	-6.8
CCCc1nc2c3ccccc3ccn2c1Cc1cccc(F)c1	56.2*	-26.3	-19.8	-6.3	0.7	14.9
CC1(C(=O)NS(=O)(=O)c2ccc(Br)cc2)CCN1C(=O)CCc1cccs1 (stereo unspecified)	2.6	1.4	12.1	-2.3	-0.1	-9.8
CCO[C@H]1OC(C(=O)N2CCOCC2)=C[C@@H](c2ccccc2)[C@@H]1CCCO	66.9*	-21.9	-13.6	-9.2	0.6	14.8
SMILES	CHRM1 antagonist	M1 PAM	CHO-K1 Ca antag	M1 ag	M1 ag parental	M1 PAM parental
COc1cc(OC)cc(-c2cc3nc(C)c(CCC(=O)O)c(C)n3n2)c1	-7.6	5.2	39.1*	1.7	-0.3	-9.6
CCn1cnc2sc(C(=O)Oc3cccc(C)c3)c(C)c2c1=O	-5.3	16.0	2.8	-8.0	15.1*	17.4
COCCN(CCOC)Cc1cc(=O)oc2cc(C)c(Cl)cc12	-2.4	8.1	22.8	-1.7	0.3	-3.0
C[C@H](NC(=O)[C@@H]1CSC2c3ccccc3C(=O)N21)C(=O)NC1CCCC1 (stereo partly specified)	27.4*	-10.4	1.2	-0.2	0.4	-13.2
COC(=O)c1ccn(CSc2c(F)c(F)cc(F)c2F)n1	-11.6	13.0	-11.4	-3.8	-0.1	13.4
CC(Oc1ccc(Br)cc1)C(=O)Nc1ccc(S(=O)(=O)N(C)C2CCN(C)CC2)cc1 (stereo unspecified)	67.0*	-19.4	57.4*	54.9*	54.9*	-30.9
COc1ccc(OC)c(C2=NOC(C(=O)Nc3cc(C)on3)C2)c1 (stereo unspecified)	-20.1	5.6	-12.7	-2.7	0.4	3.1
Cc1sc2ncnc(NCC(O)c3ccccc3)c2c1C (stereo unspecified)	15.6	-10.9	14.4	-1.3	17.5*	7.2
COc1ccccc1Cn1c(=S)[nH]c2cc(C(=O)NCC(OC)OC)ccc2c1=O	15.8	-10.7	3.9	-0.7	11.6	5.9
CCN1CCN(c2ccc(S(=O)(=O)N3CCOCC3)cc2NC(=O)c2ccc(Cl)cc2Cl)CC1	-7.1	6.0	5.3	-6.1	3.0	26.5
CCOc1ccc(/C=N/NC(=O)c2nnn(-c3nonc3N)c2-c2cccs2)cc1	27.4	-2.0	0.1	44.4*	33.9*	14.8
COc1ccc(CNc2cccc3[nH]c(C(F)(F)F)nc23)cc1	-8.7	6.0	-10.1	-2.9	0.2	14.4
OC1CCC(Nc2ccn3nc(-c4cccc(Cl)c4)cc3n2)CC1 (stereo unspecified)	-3.0	-0.5	-6.6	-1.5	3.4	15.3
Cc1nc(Cl)sc1C(=O)Nc1ccc(F)cc1	-14.6	7.5	-8.6	-4.5	1.3	11.8
CCOC(=O)C1CCCN(C(=O)COc2ccc(C(=O)c3ccccc3)cc2)C1 (stereo unspecified)	-3.5	1.4	11.4	0.1	1.3	-21.6
Cc1cccc(Nc2nc(-c3c(C)nc4ccccn34)cs2)c1	37.0*	-23.3	9.9	-4.6	11.8	-8.1
O=C(O)CCN1C(=O)C(=C2CCCCCC2)SC1=S	-7.4	5.9	-2.2	-2.9	0.5	18.3
CC(C)CCN(C(=O)Cc1ccc(Cl)c(Cl)c1)c1c(N)n(Cc2ccccc2)c(=O)[nH]c1=O	3.4	2.9	-9.4	-1.1	0.2	9.1
CCOc1cccc(=O)c2c(C)n(Cc3ccccc3)c(C)c12	2.4	-3.1	12.7	-5.8	23.4*	3.2
